From PubChem BioAssay AID2417 (National Center for Advancing Translational Sciences (NCATS), 2010)
Screen size: about 140,000 compounds; about 4,300 (3.1%) were called active. Roughly 21% stayed inconclusive and do not appear here. Shown is part of a subset that was picked to be rich in actives. A number with no mark means an inactive call.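 Rule for the calls: active = readout at or below -70, meaning at least 70% loss of cells showing the perinucleolar compartment, a nuclear body marking cancer cells; inconclusive = readout between -30 and a set limit; inactive = the rest.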

Test: High Content Assay for Compounds that inhibit the Assembly of the Perinucleolar Compartment;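 note: plate controls were DMSO wells for no effect and camptothecin positive control wells for full effect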
Conditions: PC3M PTB-GFP, PNC prevalence imaging, 16 h; at 10 µM; hits give low values
Text: High Content Assay for Compounds that inhibit the Assembly of the Perinucleolar Compartment NIH Chemical Genomics Center [NCGC] NIH Molecular Libraries Probe Centers Network [MLPCN] MLPCN Grant: MH082371-01A2 Assay Submitter (PI): Sui Huang, Northwestern University, Feinberg School of Medicine, Cell and Molecular Biology, Chicago, Illinois. The perinucleolar compartment (PNC) is a non-membrane-bound nuclear subdomain that is associated with but structurally distinct from the nucleolus. The PNC is a heritable trait, in which the number of PNCs per cell in daughter cells often mimics that of their mother cells. The PNC is heterogeneous in shape, is stable through interphase, disassembles during mitosis, and reassembles in early G1. The PNC is concentrated with newly synthesized RNA polymerase III (pol III) RNAs (MRP RNA, RNAse P H1 RNA, hY RNAs[hY1, 2, 5], Alu RNA, and SRP [7SL] RNA) and RNA binding proteins (nucleolin, PTB, CUG-BP, KSRP, Raver1, Raver2, and Rod). […] Extensive in vitro studies have shown that the PNC is unique to tumor cells and preferentially forms in tumor cells derived from solid tissues. Examination of cancer cell lines from various origins and malignant capacities has shown that PNC prevalence correlates with the malignancy of tumors and has the potential to be developed as a pan-cancer prognostic marker. […] Although the PNC is associated with a DNA locus and a handful of components have been identified, much remains to be investigated regarding the structure and function of the PNC and its mechanistic link to cancer. We have previously shown that PNC prevalence reduction is a valid strategy to identify compounds that can be used to study the structure and function of the PNC. It is necessary, however, to create a screening platform that is able to test a large number of compounds in an automated fashion. Here we report the development and robustness of an automated whole-cell phenotypic image-based screening assay that is capable of identifying such compounds.
PNC High Content Imaging Assay Procedure: 1. Cells at a density of 75-90% confluency in T175 flasks were harvested using 7 ml TrypLE Express cell dissociation reagent. After dissociation (5 minutes room temperature incubation) 10 ml of complete media was added to the TrypLE/cell suspension. The liquid was transferred to a 50 ml Conical tube and cells were pelleted at 1000 RPM for 5 min. Supernatant was removed and cells were resuspended to a final density of 150-200 cells/ul in complete media. 2. Cells were plated in 5 ul volume (750-1000 cells/well) into 1536 well Black uclear Aurora Low Base plates and allowed to recover and adhere at 37 C in a humidified 5% CO2 incubator for 4 hours. 3. After 4 hour incubation, compound libraries (23 nl of […] in columns 5-48) were transferred to the plates in duplicate using a 1536 well pintool. Camptothecin positive control (59 uM final) was added to column 2 and 1:3 dilutions of camptothecin was added to column 3. DMSO negative controls were present in columns 1 and 4. 4. After a 16 hour incubation in the 37 C incubator, cells were fixed by the addition of 4 ul of 6% EM grade paraformaldehyde (containing 0.1% triton X 100) directly to the cells. The plates were incubated at room temperature for 20 minutes. The liquid was removed using a 32 channel Kalypsys aspirator and the fixed cells were washed twice with 5 ul PBS followed by a final addition of 5 ul PBS containing 1 ug/ml Hoechst 33342. 5. Fixed plates were sealed and sotred at 4C until imaged. 6. Plates were imaged on an InCell 1000 automated microscope using a 20 x objective, a standard FITC filter set, no camera binning, and an exposure time of ~100-150 msec/well. 7. Data analysis. PNC prevalence was determined using the Multitarget analysis module from InCell Workstation software (V3.5 ) and analysis was run on a quad core workstation using the Incell Developer Toolbox (V1.7). […]

Structure (SMILES)	activity change (PNC), negative = inhibition
COc1cc(CCC(=O)OCC(=O)Nc2cccc(S(N)(=O)=O)c2)cc(OC)c1OC	17.9%
COc1cc(NS(=O)(=O)c2ccc(N/C=C(\C=O)c3nc4cc(Cl)ccc4o3)cc2)nc(OC)n1	-105% (active)
CCOc1ccccc1C(=O)NCCCn1ccnc1	15.6%
O=C(OCN1C(=O)c2ccccc2C1=O)/C(=C\c1ccco1)NC(=O)c1ccccc1	73.8%
CC(C)c1ccc(N2CC(C(=O)Nc3nccs3)CC2=O)cc1 (configuration not stated)	21.8%
COc1ccc(CCNC(=O)CCCCn2c(=O)[nH]c3ccccc3c2=O)cc1OC	-14.6%
Cn1cc(C(=O)NCc2ccccc2F)cn1	-25.6%
CCCSc1nc2[nH]ncc2c(=O)[nH]1	26.1%
CCCCCOc1ccc(CSC2=NCCN2)cc1[N+](=O)[O-]	-84.7% (active)
CCC(=O)NCCc1nc2ccccc2n1CC	14%
Cc1cc(C(=O)COc2ccccc2[N+](=O)[O-])c(C)n1-c1cccc(S(=O)(=O)N2CCOCC2)c1	101%
Cc1ccc(CCC(=O)Nc2ncc(Cc3cc(Cl)ccc3Cl)s2)o1	-88.9% (active)
Cc1ccc(NC(=O)CSCC(=O)NC2CCCCC2)cc1	13.8%
O=C(O)Cc1ccc(NC(=O)c2cccs2)cc1	-2.77%
CCc1ccc(-c2cc(C(=O)NN3CCN(C)CC3)c3ccccc3n2)cc1	-5.44%
CC1(C)Cc2cccc(OCC(=O)Nc3nccs3)c2O1	-87.8% (active)
O=C(O)c1ccc(/C=N/NC(=O)c2ccc(Br)cc2)cc1	-18.4%
O=C(NCCNc1ccc([N+](=O)[O-])cc1)c1cccc2c(Br)cccc12	-86.3% (active)
O=C(NC(=S)Nc1ccc2oc(=O)ccc2c1)c1ccc(-c2cccc(Cl)c2Cl)o1	-8.36%
CCOC(=O)/C=C/C(=O)OCC(=O)NC(c1ccccc1)c1ccccc1	-28.2%
CCOC(=O)c1c(NC(C)=O)sc2c(O)c(Br)ccc12	-80.8% (active)
CN(CC(=O)NCCc1ccccc1)S(=O)(=O)c1cnc[nH]1	-5.8%
COc1cc(/C=C/C(=O)OCC(=O)Nc2cccc(Oc3ccccc3)c2)ccc1O	-28.3%
COc1ccc(NC(=O)c2nc(-n3nc(C)cc3C)ccc2Cl)cc1Cl	-28.2%

Structure (SMILES)	activity change (PNC), negative = inhibition
COCCn1c(=O)[nH]c2cc(C(=O)NCc3cccnc3)ccc2c1=O	-86.1% (active)
Cc1cc2c(c(=O)n1Cc1ccco1)C(c1ccccc1)C(C#N)=C(N)O2 (configuration not stated)	-6.34%
COc1ccc(N2C(=O)CC(SC(C)C)C2=O)cc1 (configuration not stated)	36.9%
CCOC(=O)c1c(NC(=O)CCl)sc(C(=O)N(CC)CC)c1C	4.89%
Cc1cccc(NC(=O)C2CCN(S(=O)(=O)c3cccc4cccnc34)CC2)c1	20.6%
COc1ccc(N2C(=O)C(CC(=O)Nc3ccc(F)cc3)N(CCc3cccs3)C2=O)cc1 (configuration not stated)	20.2%
COCC(C)n1c(C)cc(C(=O)CSc2cc(C)c3ccccc3n2)c1C (configuration not stated)	-11.6%
CCOC(=O)CC(NC(=O)C1c2ccccc2Oc2ccccc21)c1ccc(C)cc1 (configuration not stated)	-19.2%
COc1ccccc1OCc1ccc(C(=O)N2CCN(C)CC2)o1	-19.3%
COc1ccccc1-c1nnc(NC(=O)c2cccc(N3C(=O)CCC3=O)c2)o1	-7.63%
CCOC(=O)c1sc(NC(=O)COc2ncnc3ccccc23)c(C(=O)OCC)c1C	-95.9% (active)
O=C(NN1C(=O)C2C3C=CC(O3)C2C1=O)c1ccncc1 (configuration not stated)	36%
OCCNCCOc1ccc(Cl)c(Cl)c1	32.5%
O=C(OCC(O)C(O)COC(=O)c1ccccc1)c1ccccc1 (configuration not stated)	-83.5% (active)
Cc1cc(Oc2ccc(Cl)cc2)nc(SCC(=O)c2ccccc2)n1	16.7%
CCO/N=C(/C)c1c(O)cc(-c2ccccc2)n(-c2ccccc2)c1=O	36.7%
O=C(CCc1ccccc1)Nc1nn[nH]n1	50.3%
CCOC(=O)C1=C(CC)Nc2ccccc2N=C1NC(=O)c1cccc(S(=O)(=O)N2CCCC2)c1	-114% (active)
COc1ccc(N(C(=O)c2ccc(C)cc2)S(=O)(=O)c2cccs2)cc1	19.1%
CC1=C(C(=O)Nc2ccccc2)C(c2ccco2)C(C#N)=C(SCC(N)=O)N1 (configuration not stated)	-15.2%
Cc1ccc2[nH]c(=O)c(CC=C(Cl)Cl)c(C)c2c1	8.75%
CCOC(=O)Cc1csc(SCC(=O)NC(C)C23CC4CC(CC(C4)C2)C3)n1 (configuration not stated)	20%
O=C(Nc1ccc([N+](=O)[O-])cc1)C1(c2ccccc2)CCOCC1	5.8%
